Screening data (PubChem BioAssay)
Only some compounds are listed: those with a hit (about 0.81% of all), similar ones and a draw of the others.
TRPML1 agonist: human mucolipin-1 channel agonism; TRPML1-expressing cells, Ca2+ dye fluorescence, FDSS; actives 0.12% (n = 410,000); Q9GZU1; activation, % (concentration not given with the values); in the data active = activation above about 50%; inconclusive = mostly about 30% to 49%; note: 0% is about no effect
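Calcium fluorescence on an FDSS kinetic reader gave the read-out. Tet-induced TRPML1-DL cells were plated overnight, dye-loaded (Ca8 with quencher, 45-90 min, room temperature, dark), then read 110 s after compound addition, and again 110 s after 4uM final 54-4 (EC80).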
TRHR ag: activates the human TRH receptor | P34981 | TRHR cells, calcium flux fluo-8, FDSS agonist mode | activation, % at 2 µM | actives 0.18% (n = 360,000); in the data active = activation above about 30%; note: 0% is about no effect
Target sequence (P34981 whole entry, looked up): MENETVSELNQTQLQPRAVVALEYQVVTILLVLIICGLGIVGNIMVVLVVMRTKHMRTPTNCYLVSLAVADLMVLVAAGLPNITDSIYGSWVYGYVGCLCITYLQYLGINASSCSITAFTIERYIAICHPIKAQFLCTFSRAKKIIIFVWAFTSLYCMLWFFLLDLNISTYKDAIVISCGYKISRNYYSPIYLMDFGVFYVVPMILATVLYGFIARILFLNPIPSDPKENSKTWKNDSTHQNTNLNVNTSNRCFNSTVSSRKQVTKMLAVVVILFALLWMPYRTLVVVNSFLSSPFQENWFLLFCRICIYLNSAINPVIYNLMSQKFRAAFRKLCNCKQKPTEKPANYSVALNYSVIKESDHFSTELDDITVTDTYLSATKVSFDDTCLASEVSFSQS
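TRHR-expressing cells loaded with fluo-8 calcium dye; 23 nL library compound pin-transferred, kinetic FDSS fluorescence (Ex 480/Em 530) recorded about 180 s for agonist-induced calcium release, before a 10 nM TRH EC20 addition for potentiator mode.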
TRHR enhancer: allosteric enhancers of human TRH receptor | TRHR cells, fluo-8 calcium fluorescence, EC20 TRH enhancement | AID 493056 | enhancement, % at 2 µM | actives 0.66% (n = 360,000) | P34981; in the data active = enhancement above about 30%; note: 0% is about no effect
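TRHR-expressing cells loaded with fluo-8 calcium dye were read kinetically (ex 480/em 530) during compound addition, then stimulated with an EC20 of TRH (10 nM final). Enhancement of the Gq-mediated intracellular calcium response was scored.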
TRPML1 blocker: blocks the human TRPML1 channel. TRPML1-inducible cells, Ca2+ dye fluorescence, FDSS; active compounds read low; inhibition of EC80 agonist-evoked calcium signal. activity change, negative = inhibition, % (test concentration not listed). actives 0.02% (n = 390,000); in the data active = activity change below about -50%; inconclusive = between about -30% and that limit;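 note: stimulus is agonist 54-4 at its EC80 concentration; % is set by controls: 0 for no effect and ±100 for the full control effect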
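Tet-induced TRPML1-DL cells loaded with Ca8 no-wash calcium dye were read kinetically on FDSS. Compound addition was followed by EC80 agonist 54-4 (4 uM final); inhibition was read over 110 s.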
* marks the source's active call; other numbers are inactive results; u = inconclusive; x = not tested or not shown.

SMILES | TRPML1 agonist | TRHR ag | TRHR enhancer | TRPML1 blocker
CCCOc1ccccc1N1C(=O)CC(N(O)c2ccccc2)C1=O (stereo not given) | 0.3 | 0.1 | 38.5* | -18.1
CC(C)N1CCc2c(sc(NC(=O)c3ccc(C(=O)c4ccccc4)cc3)c2C(N)=O)C1 | 4.1 | 8.1 | 0.8 | -0.1
CN(C)c1ccc(/C=C/C(=O)c2ccc(O)cc2)cc1 | 87.0* | x | x | -19.9
Cc1cc(NC(=O)CN2C(=O)c3ccccc3S2(=O)=O)no1 | -0.5 | 0.1 | 30.2* | 4.9
Nc1ccc(/C=C/c2cccc3cccnc23)cc1 | 4.1 | x | x | x
Cc1cc(C)nc(NS(=O)(=O)c2ccc(NC(=O)Cc3ccccc3)cc2)n1 | -0.5 | 0.3 | 36.4* | 11.3
Cn1c(=O)n(C)c2cc(N3CCOCC3)c(NC(=O)c3ccc(F)cc3)cc21 | -0.5 | 0.2 | 31.6* | 5.0
CC(C)Cc1nn2c(=O)cc(COC(=O)c3ccc(NC(=O)c4cccs4)cc3)nc2s1 | 1.9 | -1.6 | -1.3 | -67.9*
Cc1cc2c(s1)c1cnn(Cc3ccc4ccccc4c3)c(=O)c1n2C | x | 0.1 | 3.6 | x
CC(=O)Nc1ccc(NC(=O)c2ccc3c(c2)N(Cc2cccc(Cl)c2)C(=O)c2ccccc2S3(=O)=O)cc1 | 2.6 | -1.7 | 2.6 | -13.0
COc1ccccc1CN1CCCC(C(=O)N2CCCCC2)C1 (stereo not given) | -0.3 | 0.7 | 38.7* | 4.1
O=C1/C(=C\c2cc([N+](=O)[O-])ccc2O)SC(=S)N1Cc1ccc(Cl)cc1 | u | 120.2* | 7.8 | -5.9
C[n+]1c2cc(N)ccc2cc2ccc(N)cc21 | 104.4* | x | x | u
CCn1cc(C(=O)NC(C)C23CC4CC(CC(C4)C2)C3)cn1 (stereo not given) | 0.9 | -0.9 | 6.7 | -23.4
Cc1cc2c(s1)c1cnn(Cc3ccc(C(C)C)cc3)c(=O)c1n2C | x | -0.5 | 0.7 | x
C=C(C)c1cc2c(s1)c1cnn(Cc3ccccc3F)c(=O)c1n2C | x | 1.2 | 7.5 | x
Cc1ccc(Sc2cnn(-c3ccccc3)c(=O)c2Cl)cc1 | 1.4 | -0.4 | -7.6 | 18.2
CCOC(=O)Cn1c(=O)n(CC2CCCO2)c2nc(-c3ccc(OC)cc3OC)nc(C(N)=O)c21 (stereo not given) | 1.6 | 0.1 | 42.4* | -14.7
Cc1cc2c(s1)c1cnn(Cc3cccc(C(F)(F)F)c3)c(=O)c1n2C | x | 1.2 | -2.6 | x
COc1ccccc1NC(=O)CN1CCN(C(=O)C2CCCO2)CC1 (stereo not given) | 0.6 | -0.3 | 31.6* | -15.5
NC(=O)C1CCN(CC(=O)Nc2ccccc2Sc2ccccc2)CC1 | 0.2 | 0.1 | -2.5 | 8.5
O=C1c2ccccc2C(=O)N1CC1c2ccccc2CCN1S(=O)(=O)c1cnc[nH]1 (stereo not given) | 0.5 | 0.2 | -0.6 | 5.6
COc1ccc(Cn2c(=O)c3oc4ccccc4c3n(Cc3ccccc3)c2=O)cc1 | 1.8 | 0.4 | 35.2* | -29.9
Cc1cccc(C)c1NC(=O)c1ccc2c(c1)N(Cc1cccc(Cl)c1)C(=O)c1ccccc1S2=O (stereo not given) | 4.2 | -1.7 | 33.0* | 39.6
COc1ccc(C)cc1S(=O)(=O)NCCN1CCOCC1 | -1.0 | 1.0 | 39.9* | 5.9
SMILES | TRPML1 agonist | TRHR ag | TRHR enhancer | TRPML1 blocker
COc1ccccc1-[n+]1c(C)cc(/C=C2\Sc3ccccc3N2C)cc1C | 65.0* | 60.8* | 89.6* | -11.9
COc1cc(/C=C2\CC/C(=C\c3ccc(OCCO)c(OC)c3)C2=O)ccc1OCCO | 106.9* | 113.6* | 27.9 | -28.1
O=[S+]([O-])(/C=C/c1nc(Nc2cc(F)cc(F)c2)c2ncn(CC(F)F)c2n1)c1ccccc1 | x | 0.3 | -0.5 | x
CCc1ccc(-c2cc(C(=O)N/N=C/c3c[nH]c4ccccc34)[nH]n2)cc1 | 0.6 | -0.3 | 35.5* | 4.7
CCCn1c(=O)c(C(=O)NNC(=O)Cc2ccccc2)c(O)c2ccccc21 | 1.1 | -0.2 | 33.2* | 1.2
Cc1cnc2ccccc2c1/C=C/c1ccc(N(C)C)cc1 | -0.5 | x | x | x
C/C(=C1/C=Nc2ccccc21)c1ccc(N(C)C)cc1 | -0.3 | x | x | x
Cc1cc(N2CCCC2)ccc1/C=C1\NC(=S)N(C)C1=O | 27.6 | 63.5* | 8.1 | -7.4
COc1cc2c(NC3CCN(C(C)C)CC3)nc(N3CCCN(C)CC3)nc2cc1OCCCN(C)C | 0.0 | x | x | x
CN1CCc2c(sc(NC(=O)CSc3ccc(F)cc3)c2-c2nc3ccccc3s2)C1 | 66.1* | 102.3* | -12.9 | -12.7
